Measured values reported in PubChem BioAssay AID588342 (National Center for Advancing Translational Sciences (NCATS), 2011).
Hit rate of the full screen: of about 360,000 compounds, about 25,000 (6.9%) were called active. Entries that show only a call come without a potency. Not shown: some 9% with an inconclusive outcome. Calls follow the shape of the dose curve; as a rule, active = well fitted inhibition curve with a large enough effect; inconclusive = small, poorly fitted or top-dose-only effect; inactive = flat fitted curve, though single readings scatter. For the sample, actives were picked, then their nearest neighbours and some compounds at random.

Target: Luciferin 4-monooxygenase (Photinus pyralis) (UniProt P08659)
Sequence (P08659 whole entry, looked up): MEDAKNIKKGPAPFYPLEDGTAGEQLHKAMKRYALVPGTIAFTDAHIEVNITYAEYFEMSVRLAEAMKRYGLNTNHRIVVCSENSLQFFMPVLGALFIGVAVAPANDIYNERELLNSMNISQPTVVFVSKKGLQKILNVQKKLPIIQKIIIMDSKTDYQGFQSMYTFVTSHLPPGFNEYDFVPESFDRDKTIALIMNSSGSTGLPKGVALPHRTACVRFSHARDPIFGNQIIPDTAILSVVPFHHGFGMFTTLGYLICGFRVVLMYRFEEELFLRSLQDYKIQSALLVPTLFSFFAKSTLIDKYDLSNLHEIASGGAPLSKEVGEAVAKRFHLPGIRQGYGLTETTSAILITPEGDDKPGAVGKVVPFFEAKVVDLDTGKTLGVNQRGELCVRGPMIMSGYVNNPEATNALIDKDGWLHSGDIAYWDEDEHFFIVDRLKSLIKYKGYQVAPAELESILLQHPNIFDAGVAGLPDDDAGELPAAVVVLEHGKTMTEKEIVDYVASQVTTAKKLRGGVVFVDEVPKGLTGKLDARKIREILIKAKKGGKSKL
Test: qHTS profiling assay for firefly luciferase inhibitor/activator using purifed enzyme and Km concentrations of substrates (counterscreen for miR-21 project); also: nearly all actives have a fitted effect of over 55% in size
Conditions: purified FLuc, luminescence inhibition; series mostly up to 57.5 µM
Source text: MLPCN Grant: 1 R21 NS059478-01 (miR-21 grant) Assay Provider: NCGC NCGC Assay Overview: Firefly (Photinus pyralis) luciferase is one of the most commonly used transcriptional reporters for a number of reasons. It is considered one of the more dynamically responsive reporters -that is, responsive to changes in reporter transcription - as it requires no post-translational modifications and is enzymatically active directly after protein synthesis (Wood, 1998). Additionally, the half-life of the luciferase protein is short relative to other reporter-gene products (Wood, 1995). Whereas reporters with long half-lives potentially allow for increased signal due to accumulation of reporter-gene product, once accumulated in the cell, dynamic changes in reporter-gene expression may be difficult to detect(Fan and Wood, 2007; Almond et al., 2004). It has been shown that wild-type P. pyralis luciferase has a half-life of approximately […] hours in mammalian cells (Thompson et al., 1991). Firefly luciferase reporter-gene assays are also generally considered one of the most sensitive assay types (Wood, 1995; Wood, 1998). Although light produced in a bioluminescence reaction is of lower intensity than that produced during fluorescence emission, this is offset by little to no background light inherent to luminescent assays. Thus the luciferase reporter can be expressed at much lower levels than fluorescent proteins while still providing robust signal. # However, it was initially observed, in 1991, by Thompson et al., that compounds that resemble the substrates of firefly luciferase (FLuc) can act as competitive inhibitors of the enzyme, and that these compounds, upon interaction with luciferase in the cell, can actually stabilize the protein and increase its half-life. Accumulated intracellular FLuc protein can be measured as an increase in luminescence signal, upon addition of detection reagents (which contain high concentrations of FLuc substrates) commonly used in high-throughput screening. In cell-based reporter gene assays that use FLuc as the reporter gene to quantitate the potential influence of a given compound against the target biology, this apparent increase in luminescence can mistakenly be interpreted as identification of a compound that is active against the target of interest. This is the case for the miR-21 FLuc reporter gene assay used to identify inhibitors of the miR-21 pathway (PubChem AID 2289) - compounds of interest will inhibit miR-21 biogenesis/expression or activity, and are identified by causing an increase in luminescence, due to increased FLuc translation. However, FLuc inhibitory compounds that stabilize the FLuc protein will give an identical read-out, making it difficult to distinguish compounds that are active against the target from those active against FLuc. Previous profiling work to determine the prevalence of compounds that affect FLuc enzymatic activity (PubChem AID 411) identified that ~3% of the MLSMR library (then at ~72K) inhibited FLuc. […] Since the MLSMR had grown to ~350K compounds, and since it was expected that a significant percentage of compounds found active in the miR-21 FLuc assay would be FLuc inhibitors, the library was screened for activity against FLuc using a biochemical assay of purified FLuc and KM concentrations of FLuc substrates (D-luciferin and ATP).
NCGC Assay Protocol Summary: Reagents: 50mM Tris acetate, pH 7.5; 10mM Mg acetate; 10uM D-luciferin (Sigma #L9504); 10uM ATP; 0.01% Tween-20; 0.05% BSA; 10nM P. pyralis luciferase (Sigma #L9506) Control compounds used were two known firefly luciferase inhibitors (compounds (2) and (5) in Auld et al., 2010), and DMSO. […]

Structure (SMILES) | Potency
O=C(Nc1cccc2ncccc12)c1ccc(-c2ccc(Cl)cc2Cl)o1 | 12 µM (active)
O=C(Nc1cccnc1Cl)c1cc(-c2cccc(Cl)c2)on1 | inactive
O=C(O)Cc1ccc(NC(=O)Nc2cccc3ccccc23)cc1 | inactive
Cc1nonc1C(=O)N/N=C/c1ccc(O)cc1 | 6.01 µM (active)
O=c1oc2ccc(C#CC3(O)CCCCC3)cc2cc1-n1cc(-c2ccsc2)nn1 | inactive
CCN(CC)c1ccc(NC(=O)CN2C(=O)c3cccnc3Oc3ccc(Cl)cc32)c(C)c1 | inactive
CN(C)S(=O)(=O)c1cccc(NC(=O)COC(=O)C2(c3ccccc3F)CCCC2)c1 | inactive
CN(c1ccccc1)S(=O)(=O)c1cc(C(=O)Nc2nc3ccccc3[nH]2)ccc1Cl | inactive
O=C(Nc1cccnc1)c1cc(Cl)ccc1Cl | inactive
COc1cc(/C=N/Nc2nc3ccccc3s2)ccc1O | 2.39 µM (active)
Cc1ccccc1OCC(=O)Nc1c(C(=O)Nc2ccccc2F)oc2ccccc12 | inactive
Nc1nnnn1CC(=O)N/N=C/c1ccc(-c2cccc(Cl)c2)o1 | inactive
CCCn1c(C2CCCN2c2nc(-c3ccc(OC)cc3)cs2)nc2ccccc21 (configuration not stated) | inactive
O=C(Nc1ncccc1O)c1ccc(S(=O)(=O)N2CCCC2)cc1 | inactive
CCOCCCNC(=O)c1ccc(CS(=O)(=O)c2cccc(C(F)(F)F)c2)o1 | inactive
C=C(C)C(=O)Nc1cccc(C(C)=O)c1 | inactive
COc1ccc(OCCCC(=O)NCCc2ccccc2)cc1 | inactive
CCc1ccc(NC(=O)CCNS(=O)(=O)c2cccs2)cc1 | inactive
O=C(Nc1ccc(-c2ccc3nncn3n2)cc1)C1CCCCC1 | 26.9 µM (active)
Cc1ccc(C(=O)Cn2cc([N+](=O)[O-])nc2C)cc1 | inactive
CC1=C(C(=O)Nc2ccccc2)C(c2ccc(C)cc2)n2nc(SCc3ccccc3C)nc2N1 (configuration not stated) | inactive
CCCCN(C(=O)C(CCSC)N1C(=O)c2ccccc2C1=O)c1c(N)n(CCC)c(=O)[nH]c1=O (configuration not stated) | inactive
CC(C)Cn1c(=O)c2ccccc2n2c(CCC(=O)N3CCN(c4cccc(Cl)c4)CC3)nnc12 | inactive
Cc1ccc2nc(-c3ccncc3)cc(C(=O)Nc3ccc(OC(F)F)cc3)c2c1 | inactive
Cc1cc(C)c(-c2n[nH]c3c2C(c2ccccc2F)N(CCO)C3=O)c(O)c1 (configuration not stated) | inactive
Cc1ccc2nc3c(cc(C(=O)NC4CCCCC4)c(=N)n3C(C)C)c(=O)n2c1 | inactive

Structure (SMILES) | Potency
CC1CCCCN1CC(=O)N1CCCc2c1c(=O)oc1ccc(OCc3ccccc3)cc21 (configuration not stated) | inactive
Cc1ccc(C)c(Nc2nnc(-c3ccc(C)c(S(=O)(=O)N4CCCCC4)c3)c3ccccc23)c1 | inactive
OC1CCCN(c2ncnc3c2nnn3Cc2c(F)cccc2Cl)C1 (configuration not stated) | inactive
CC(NC(=O)c1cc(Sc2ccc(F)cc2F)nc2ccccc12)c1ccccc1 (configuration not stated) | inactive
COc1cccc(N(CC(=O)Nc2cccc(F)c2)S(C)(=O)=O)c1 | inactive
CCc1noc(C)c1C(=O)Nc1nc(-c2ccccc2)cs1 | 19 µM (active)
O=C1c2cccc3c([N+](=O)[O-])ccc(c23)C(=O)N1CC1CCCO1 (configuration not stated) | inactive
COc1ccc(Nc2nc(-c3cccnc3)nc3ccccc23)cn1 | inactive
CCCCn1c(N)c(N(CCOC)C(=O)c2oc3ccc(OC)cc3c2C)c(=O)[nH]c1=O | inactive
Cc1ccc(-c2nc(-c3ccncc3)no2)c(C)c1 | 2.13 µM (active)
O=C(Nc1ccc2c(c1)OCO2)c1sc2cc(Cl)ccc2c1Cl | inactive
COc1ccc(C2=NS(=O)(=O)N(C)C(C(=O)N(C)Cc3ccccc3)=C2)cc1 | inactive
O=C(OCC(=O)N1CCCC1=O)c1cc(S(=O)(=O)N2CCOCC2)ccc1Cl | inactive
Cn1c(SCC(=O)c2ccccc2)ncc(C(=O)Nc2ccc(F)cc2)c1=O | inactive
O=C(c1ccncc1)N1CCN(c2ccc3ccccc3n2)CC1 | inactive
CCn1c(=O)cc(OCC(=O)Nc2cc(Cl)c(OC)cc2OC)c2ccccc21 | inactive
Cc1cccc(N2CCN(C(=O)c3cnc(N4CCCC4)nc3C)CC2)c1C | inactive
Cc1cc(NS(=O)(=O)c2ccc3oc(=O)c4ncn(C)c4c3c2)ccc1Br | inactive
Cc1ccc(-n2c(C)cc(/C=C(\C#N)C(=O)NCC3CCCO3)c2C)cc1 (configuration not stated) | 0.675 µM (active)
O=c1c2ccccc2nc(N/N=C/c2ccccc2)n1O | 1.51 µM (active)
CCC(C)NC(=O)c1ccc(NC(=O)CC2SC(N3CCCCC3)=NC2=O)cc1 (configuration not stated) | inactive
Cn1c(=O)c2c(-c3cccc(Br)c3)c(C#N)c(N)nc2n(C)c1=O | inactive
CCN(Cc1ccccc1)C(=O)c1cn(-c2cccc(OC)c2)c(=O)c2ccccc12 | inactive
COc1ccccc1NC(=O)CN1C(=O)c2ccccc2Sc2ccc(C(=O)N3CCCC3)cc21 | inactive
CCc1cccc(NC(=O)COC(=O)c2cc(=O)c3ccccc3o2)c1 | inactive
O=C(Cn1cnc2c(oc3ccccc32)c1=O)Nc1ccc(OC(F)(F)F)cc1 | inactive
